HDAC3 inhib – blocks human histone deacetylase 3. inhibition, % at 8.3 µM. AID 2718. 320,000 tested, 0.15% active. recombinant HDAC3, fluorogenic peptide/trypsin coupled, fluorescence; in the data active means inhibition above about 26%, passing the limit was not always enough; inconclusive means no clear call, values can overlap the other calls
GRK2 inh – human GRK2 inhibition via aptamer displacement | P25098 | AID 488847 | inhibition of aptamer binding, % at 10 µM | bead flow cytometry, FAM-aptamer displacement from GRK2 | 330,000 tested, 0.59% active;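 active means inhibition of aptamer binding above 40%, roughly 3 SD of noise, on plates passing a quality check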;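 further: median bead fluorescence of bound FAM aptamer so fluorescent compounds give negative values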
ALR H2O2 inh – inhibitors of human sulfhydryl oxidase ALR | purified ALR, DTT oxidation, H2O2 HRP-luminol luminescence | 290,000 tested, 3.8% active | inhibition, % (no concentration beside the values) | P55789;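 active means mean replicate inhibition above about 79%, with every replicate also reaching it, limit read from the data; inconclusive means only one of the two criteria met; inactive means mean below limit and not every replicate reaching it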
Rtt109 HAT inh – inhibitors of Candida albicans Rtt109/Vps75 histone acetyltransferase; Q5AAJ8; purified Rtt109/Vps75, ThioGlo CoA-SH fluorescence, 4 h; inhibition, % at 34.9 µM; AID 540336; 330,000 tested, 0.16% active;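 active means inhibition of at least 50% in every replicate; inconclusive means best replicate reaches 50% inhibition but some replicates fall short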
Target sequence (Q5AAJ8 whole entry, looked up): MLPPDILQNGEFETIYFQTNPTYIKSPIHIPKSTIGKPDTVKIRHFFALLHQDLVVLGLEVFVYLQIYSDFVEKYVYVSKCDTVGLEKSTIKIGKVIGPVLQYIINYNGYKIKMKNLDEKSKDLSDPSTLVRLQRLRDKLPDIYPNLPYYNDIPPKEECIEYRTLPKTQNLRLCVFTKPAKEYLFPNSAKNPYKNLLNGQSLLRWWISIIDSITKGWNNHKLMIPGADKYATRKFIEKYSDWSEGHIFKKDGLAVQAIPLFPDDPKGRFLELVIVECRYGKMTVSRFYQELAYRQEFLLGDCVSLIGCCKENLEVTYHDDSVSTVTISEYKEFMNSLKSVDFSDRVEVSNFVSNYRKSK
Rce1 inhib – blocks yeast Ras-converting enzyme | Q03530 | yeast membranes, quenched prenylated peptide cleavage fluorescence | AID 2563 | calls only | 290,000 tested, 0.27% active;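 active means fall in fluorescence gain of 50% or more versus controls, with final raw signal at or below 3038400; inconclusive means same 50% fall but final raw signal above 3038400; inactive means fall in fluorescence gain under 50%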;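 further: plate controls were neutral control wells for no effect and wells lacking membranes for full effect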
Target sequence (Q03530 whole entry, looked up): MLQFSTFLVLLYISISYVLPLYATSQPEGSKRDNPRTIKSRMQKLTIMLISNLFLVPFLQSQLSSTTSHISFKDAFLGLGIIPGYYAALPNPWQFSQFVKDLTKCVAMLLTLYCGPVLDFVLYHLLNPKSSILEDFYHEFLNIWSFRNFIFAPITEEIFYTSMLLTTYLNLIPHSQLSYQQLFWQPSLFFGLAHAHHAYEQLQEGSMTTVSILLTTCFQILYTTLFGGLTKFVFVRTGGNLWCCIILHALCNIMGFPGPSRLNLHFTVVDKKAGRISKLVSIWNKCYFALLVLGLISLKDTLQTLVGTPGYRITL
Efflux pump inh – antifungal efflux pump inhibition, Nile Red retention | 330,000 tested, 0.44% active | S. cerevisiae Candida pump triplex | inhibition, % at 10 µM;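 active means plate passing quality check with inhibition over a set limit, or well fluorescence over plate mean plus 4 SD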;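 further: Nile Red retained in pooled yeast measured as flow cytometry median fluorescence; 0% = buffer negative control and 100% = Enniatin B positive control; higher means more Nile Red kept so more efflux inhibition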
An asterisk follows results filed as active. Shown are actives, neighbours in structure and some others; about 4.5% of the full set was active somewhere.

How did O=C(O)CCCC[C@@H]1SC[C@@H]2NC(=O)N[C@@H]21 do in these assays?
HDAC3 inhib: 9.6; GRK2 inh: 0.0; ALR H2O2 inh: -24.2; Rtt109 HAT inh: 3.0; Rce1 inhib: active; Efflux pump inh: 0.1

What do the screens show for `O=C(COC(=O)/C=C/c1ccc([N+](=O)[O-])cc1)NCC1CCCO1` (stereo not drawn)?
HDAC3 inhib: -6.7; GRK2 inh: 1.0; ALR H2O2 inh: 94.7*; Rtt109 HAT inh: 6.2; Rce1 inhib: inactive; Efflux pump inh: 0.0

How did CN(C)c1ccc(CNC(=O)C2CCN(S(=O)(=O)c3ccc4c(c3)CCC(=O)N4)CC2)cc1 do in these assays?
HDAC3 inhib: 2.7; GRK2 inh: 4.0; ALR H2O2 inh: 91.3*; Rtt109 HAT inh: -8.5; Rce1 inhib: inactive; Efflux pump inh: -0.1

What do the screens show for `O=C(O)c1ccc(-c2nc(-c3cccc(C(F)(F)F)c3)cs2)cc1`?
Rtt109 HAT inh: -8.0; Rce1 inhib: inactive

What do the screens show for `COc1ccc(-c2cc(C(=O)Nc3cc(C)nn3-c3ccccc3)no2)cc1OC`?
HDAC3 inhib: -0.2; GRK2 inh: 0.0; ALR H2O2 inh: -10.0; Rtt109 HAT inh: 0.3; Rce1 inhib: inactive; Efflux pump inh: 0.0

What do the screens show for `CCOc1ccc(NC(C)c2cc(Cl)ccc2O)cc1` (stereo not drawn)?
HDAC3 inhib: 9.5; GRK2 inh: 0.0; ALR H2O2 inh: 98.9*; Rtt109 HAT inh: -3.8; Rce1 inhib: inactive; Efflux pump inh: -0.1

What do the screens show for `Cc1cccc(CSc2nc3ccccc3c(=O)n2C)c1`?
HDAC3 inhib: -6.8; GRK2 inh: 0.0; ALR H2O2 inh: 40.4; Rtt109 HAT inh: -1.2; Efflux pump inh: -0.1

What do the screens show for `CCn1cc(C(=O)NC(=S)Nc2ccccc2Br)cn1`?
HDAC3 inhib: 2.5; GRK2 inh: 1.0; ALR H2O2 inh: 30.2; Rtt109 HAT inh: -0.1; Rce1 inhib: inactive; Efflux pump inh: -4.0

Results for COc1cc(OC)cc(C(=O)NCC(=O)Nc2ccc(OC)c(Cl)c2)c1 ?
HDAC3 inhib: -3.2; GRK2 inh: 0.0; ALR H2O2 inh: -40.4; Rtt109 HAT inh: 2.9; Rce1 inhib: inactive; Efflux pump inh: 0.9

Results for Cc1cccc(C(=O)OCC(=O)NCC2COc3ccccc3O2)c1 (stereo not drawn) ?
HDAC3 inhib: 2.0; GRK2 inh: 0.0; ALR H2O2 inh: -11.8; Rtt109 HAT inh: -3.4; Efflux pump inh: 0.4

How did CC(C)(C)OC(=O)N1CCC(c2cc(=O)n3[nH]cc(C(=O)Nc4ccc(F)c(Cl)c4)c3n2)CC1 do in these assays?
HDAC3 inhib: 5.2; GRK2 inh: 1.0; ALR H2O2 inh: -1.5; Rtt109 HAT inh: 0.3; Rce1 inhib: active; Efflux pump inh: 0.0

How did O=C(O)c1cccc(S(=O)(=O)Nc2ccc3c(c2)CCC3)c1 do in these assays?
HDAC3 inhib: -1.5; GRK2 inh: 3.0; ALR H2O2 inh: 0.1; Rtt109 HAT inh: -4.5; Rce1 inhib: inactive; Efflux pump inh: 0.1

Results for Cc1cc(NC(=O)CN2C(=O)CC(c3ccco3)Sc3ccccc32)no1 (stereo not drawn) ?
HDAC3 inhib: 41.1*; GRK2 inh: 5.0; ALR H2O2 inh: 1.3; Rtt109 HAT inh: 11.2; Rce1 inhib: inactive; Efflux pump inh: 0.3

Results for Cc1cc(O)c2c(c1O)C(=O)[C@]13C(=C2O)C(=O)[C@@H]2[C@@H](O)[C@H]1[C@@H]1[C@H](O)[C@H]3C(=O)C3=C(O)c4c(O)cc(C)c(O)c4C(=O)[C@]312 ?
GRK2 inh: 72.0*; Rtt109 HAT inh: 3.9; Efflux pump inh: 0.1

How did Cc1ccccc1N=Nc1c(N)n[nH]c1N do in these assays?
HDAC3 inhib: 3.5; GRK2 inh: 0.0; ALR H2O2 inh: 93.3*; Rtt109 HAT inh: -3.7; Rce1 inhib: inactive; Efflux pump inh: -0.1

How did COC(=O)C1=C(C)NC(=O)NC1c1ccc(-c2ccc(Cl)cc2)o1 (stereo not drawn) do in these assays?
HDAC3 inhib: 44.7*; GRK2 inh: 1.0; ALR H2O2 inh: 6.0; Rtt109 HAT inh: 3.3; Rce1 inhib: inactive; Efflux pump inh: 0.0

Results for Cc1ccc(-c2nc(NCCCO)c3ccccc3n2)cc1 ?
HDAC3 inhib: -5.4; GRK2 inh: 4.0; ALR H2O2 inh: 97.9*; Rtt109 HAT inh: 4.8; Rce1 inhib: inactive; Efflux pump inh: 0.0

Results for CCC1c2ccccc2C(=O)C1C(N)=O (stereo not drawn) ?
Rtt109 HAT inh: -2.6

How did O=C(CNCc1ccccc1Cl)Nc1ccccc1N1CCCCC1 do in these assays?
HDAC3 inhib: 9.7; GRK2 inh: 0.0; ALR H2O2 inh: 4.2; Rtt109 HAT inh: 12.3; Rce1 inhib: inactive; Efflux pump inh: -0.2

Results for O=C(c1cc(-c2ccc3c(c2)OCO3)on1)N1CCN(c2ccc(F)cc2)CC1 ?
GRK2 inh: 0.0; Rtt109 HAT inh: 6.5; Rce1 inhib: inactive; Efflux pump inh: 0.0

What do the screens show for `Cc1ccc(CNC(=O)CSc2nccn(-c3ccc(C)c(F)c3)c2=O)cc1`?
HDAC3 inhib: -0.9; GRK2 inh: 0.0; ALR H2O2 inh: 98.5*; Rtt109 HAT inh: 4.1; Rce1 inhib: inactive; Efflux pump inh: 0.0

How did Cc1ccc(S(=O)(=O)N/N=C\C=C\c2ccccc2)cc1 do in these assays?
HDAC3 inhib: 6.1; GRK2 inh: 1.0; ALR H2O2 inh: 20.0; Rtt109 HAT inh: 51.5*; Rce1 inhib: inactive; Efflux pump inh: -0.1

How did CC1CCN(C(=O)Cn2cnc3c2c(=O)n(C)c(=O)n3C)c2ccccc2S1 (stereo not drawn) do in these assays?
HDAC3 inhib: 9.7; GRK2 inh: 1.0; ALR H2O2 inh: 4.5; Rtt109 HAT inh: 7.4; Rce1 inhib: inactive; Efflux pump inh: 0.1

What do the screens show for `CC(=O)c1c(C)[nH]c(C(=O)N(CCc2ccccc2)Cc2ccccc2)c1C`?
HDAC3 inhib: 1.7; GRK2 inh: 0.0; ALR H2O2 inh: -1.6; Rtt109 HAT inh: -1.1; Rce1 inhib: inactive; Efflux pump inh: -0.1

How did COc1ccc(C(=O)NCC(=O)OCCOc2ccc(Cl)cc2)cc1OC do in these assays?
HDAC3 inhib: 2.3; GRK2 inh: 0.0; ALR H2O2 inh: 1.6; Rtt109 HAT inh: -12.0; Efflux pump inh: 0.0

Results for O=C(N=C1SC2CS(=O)(=O)CC2N1c1ccc(Cl)cc1Cl)C1CC1 (stereo not drawn) ?
HDAC3 inhib: inconclusive; GRK2 inh: 0.0; ALR H2O2 inh: -5.4; Rtt109 HAT inh: 8.1; Rce1 inhib: inactive; Efflux pump inh: 0.0

Results for O=C(CSc1c2c(nc3ccccc13)CCC2)N1CCCC1 ?
HDAC3 inhib: 6.8; GRK2 inh: 3.0; ALR H2O2 inh: 97.9*; Rce1 inhib: inactive; Efflux pump inh: 0.0

Results for COc1ccccc1CN(C)C(=O)c1ccc(S(=O)(=O)Nc2c(C)n(C)n(-c3ccccc3)c2=O)cc1 ?
HDAC3 inhib: -4.9; GRK2 inh: 1.0; ALR H2O2 inh: -4.5; Rtt109 HAT inh: -4.9; Efflux pump inh: -0.1

What do the screens show for `C=CCOc1ccc(CNCCO)cc1OCC`?
HDAC3 inhib: -0.8; GRK2 inh: 0.0; Rtt109 HAT inh: 5.6; Rce1 inhib: inactive; Efflux pump inh: -0.1

How did O=C(NCCc1ccccc1)c1cccc(NC(=O)C2CCCC2)c1 do in these assays?
Rtt109 HAT inh: -8.8

Screening results from PubChem BioAssay.
